Laboratory results from PubChem BioAssay (Tox21).
“And” between values parts separate entries of the source, which are not always exact repeats. Equal entries are not always repeated. Records with an inconclusive call do not appear. Entries that show only a call come without a potency. Where a structure was tested more than once in an assay, its records may differ in their call. The source made the active and inactive calls. Unless noted, calls follow the shape of the dose curve; as a rule, active = well fitted curve in the direction sought with a large enough effect in the repeat runs; inconclusive = weak or mixed curves; inactive = no such curve, though single readings can be large; an effect the other way counts as inactive or inconclusive.

Experiments:
[1] = qHTS assay to identify small molecule antagonists of the estrogen receptor alpha (ER-alpha) signaling pathway using the BG1 cell line in the presence of 0.1 nM 17-beta-estradiol - cell viability counter screen (AID 1259241); also: nearly all actives have a fitted effect of over 40% in size
Outline: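 CellTiter-Fluor read (30 min, 37C) on ER-alpha/ERE-luc VM7Luc4E2 cells; 22 hr compound treatment; agonist 0.1 nM E2 final; same-well multiplex.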

[2] = qHTS assay to identify small molecule antagonists of the androgen receptor (AR) signaling pathway using the MDA cell line in the presence of 0.5 nM R1881 - cell viability counter screen (AID 1259242); also: nearly all actives have a fitted effect of over 45% in size
Outline: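 Live-cell protease fluorescence, CellTiter-Fluor, 30 min at 37C. Cells: MDA-kb2, 3,000/well, preincubated 5 hr. Compounds plus 0.5 nM R1881 final, 16 hr, 37C, 0% CO2.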

[3] = qHTS assay to identify small molecule HDAC inhibitors (AID 1259364);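 also: wild-type HCT-116 cells with endogenous class I/II HDAC activity; top concentration of the series differs between compounds; nearly all actives have a fitted effect of over 45% in size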
Outline: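 HCT-116 (wild type), 1,500 cells/well, overnight; compound 2 hr 37C 5% CO2; HDAC-Glo I/II reagent 30 min RT; luminescence readout.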

[4] = qHTS assay to identify small molecule HDAC inhibitors - cell viability counter screen (AID 1259365); also: series mostly up to about 92 µM; nearly all actives have a fitted effect of over 50% in size
Outline: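 To flag cytotoxic hits, 1,500 wild-type HCT-116 cells per well, plated the day before, receive test compounds for 2hr at 37 C before CellTiter-Glo reagent and a luminescence read.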

[5] = qHTS assay to identify small molecule antagonists of the sonic hedgehog signaling (Shh) pathway - cell viability counter screen (AID 1259367); also: nearly all actives have a fitted effect of over 55% in size; also: potency is read from the fitted curve at half-maximal effect
Outline: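 Cytotoxicity was assessed in parallel with Shh reporter activity by measuring live-cell protease fluorescence (CellTiter-Fluor) in NIH/3T3 cells stably carrying Gli1-Luc, treated with compound under conditioned medium stimulation for 23 hr plus 1 hr reagent incubation.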

[6] = qHTS assay to identify small molecule agonists of the sonic hedgehog signaling (Shh) pathway (AID 1259368; calls by dose curve;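 also: NIH/3T3-derived 3T3Gli1-Luc cells carrying a stable Gli1-driven firefly luciferase reporter; series mostly up to about 92 µM; nearly all actives have a fitted effect of over 15% in size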)
Outline: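 Read-out: firefly luciferase luminescence from a Gli1 response element reporter stably integrated in NIH/3T3-derived 3T3Gli1-Luc cells, measured 30 min at room temperature after reagent addition. Compound exposure lasted 24 hr at 37 C, 5% CO2.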

[7] = qHTS assay to identify small molecule antagonists of the sonic hedgehog signaling (Shh) pathway (AID 1259369; calls by dose curve; also: nearly all actives have a fitted effect of over 45% in size; also: potency is read from the fitted curve at half-maximal effect)
Outline: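 Luminescence readout: firefly Luc under Gli1 response element in 3T3Gli1-Luc cells (NIH/3T3 clone). Antagonist mode, stimulation by conditioned medium; compound exposure 24hr at 37 C, 5% CO2.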

[8] = target: Estrogen receptor beta (Homo sapiens) (UniProt Q92731); assay: qHTS assay to identify small molecule agonists of the estrogen receptor beta (ER-beta) signaling pathway (AID 1259377; active = well fitted activation curve with a large enough effect in the signal ratio in the repeat runs, not every such curve was filed as active; the % refers to the signal ratio)
Estrogen receptor beta (Homo sapiens), sequence (Q92731 whole entry, looked up): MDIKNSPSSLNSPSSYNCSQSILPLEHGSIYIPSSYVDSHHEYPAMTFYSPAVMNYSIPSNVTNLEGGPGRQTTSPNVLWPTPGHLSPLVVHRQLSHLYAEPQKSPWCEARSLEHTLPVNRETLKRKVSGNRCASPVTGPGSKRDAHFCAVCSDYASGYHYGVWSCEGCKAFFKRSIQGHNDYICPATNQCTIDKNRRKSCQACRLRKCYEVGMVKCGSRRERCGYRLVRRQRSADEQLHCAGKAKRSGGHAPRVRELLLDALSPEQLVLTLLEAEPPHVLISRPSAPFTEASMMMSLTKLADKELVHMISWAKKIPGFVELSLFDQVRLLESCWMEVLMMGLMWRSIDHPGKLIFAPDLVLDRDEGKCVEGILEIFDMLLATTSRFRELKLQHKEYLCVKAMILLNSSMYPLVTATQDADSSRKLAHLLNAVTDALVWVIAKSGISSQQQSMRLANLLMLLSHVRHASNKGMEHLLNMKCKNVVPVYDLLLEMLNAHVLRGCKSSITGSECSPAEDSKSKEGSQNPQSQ
Outline: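 Screening used GripTite ER-beta-UAS-bla cells held in 2% charcoal-stripped FBS medium. After overnight (16 hr) compound incubation at 37C, beta-lactamase activity was detected with a FRET substrate by fluorescence.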

[9] = target: Estrogen receptor beta (Homo sapiens) (UniProt Q92731); assay: qHTS assay to identify small molecule antagonists of the estrogen receptor beta (ER-beta) signaling pathway (AID 1259378; active = well fitted inhibition curve with a large enough effect in the signal ratio in the repeat runs, not every such curve was filed as active; the % refers to the signal ratio)
Outline: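 ER-beta-UAS-bla HEK293T (GripTite) cells in 2% charcoal-stripped FBS medium were preincubated 6 hr at 37C, dosed with compound, then stimulated with 1 nM E2 (final) for 16 hr; beta-lactamase reporter read by B/G FRET fluorescence after 2 hr substrate loading.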

[10] = qHTS assay to identify small molecule agonists of the androgen receptor (AR) signaling pathway in the presence of an antagonist - cell viability counter screen (AID 1259379);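 also: MDA-kb2 human breast cancer cells carrying an MMTV luciferase reporter; series mostly up to about 92 µM; nearly all actives have a fitted effect of over 25% in size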
Outline: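 Viability counter screen: CellTiter-Fluor fluorescence, measured in the same wells as the luciferase read-out. MDA-kb2 cells, 3,000/well, with nilutamide at 3.0uM final and compounds at 15 concentrations, 16 hr at 37C, 0% CO2.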

[11] = qHTS assay to identify small molecule agonists of the estrogen receptor beta (ER-beta) signaling pathway - cell viability counter screen (AID 1259380); also: nearly all actives have a fitted effect of over 30% in size
Outline: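 Luminescence read-out (CellTiter-Glo, 30 min, room temp) taken in the same wells as the beta-lactamase reporter assay; ER-beta-UAS-bla HEK293T cells exposed to DMSO-dissolved compounds for 16 hr at 37C in 2% charcoal-stripped FBS medium.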

[12] = qHTS assay to identify small molecule antagonists of the estrogen receptor beta (ER-beta) signaling pathway - cell viability counter screen (AID 1259382); also: series mostly up to about 92 µM; nearly all actives have a fitted effect of over 55% in size
Outline: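 Luminescent ATP read-out (CellTiter-Glo, 30 min, RT) taken in the same wells as the bla reporter assay. HEK293T ER-beta-UAS-bla cells in 2% charcoal-stripped FBS were exposed to compounds with 1nM E2 for 16 hr at 37C.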

[13] = qHTS assay to identify small molecule agonists or antagonists of the thyroid stimulating hormone receptor (TSHR) signaling pathway - wild type cell line counter screen (AID 1259384; calls by dose curve)
Outline: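 Wild-type HEK293 cells were plated 18 h at 37 C/5% CO2, pin-dosed with compound plus Ro20-1724 medium, held 30 min at room temperature, then given cAMP-d2 and anti-cAMP-cryptate; fluorescence was read after 1 h. Fifteen concentrations, triplicate.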

[14] = target: Thyrotropin receptor (Homo sapiens) (UniProt P16473); assay: qHTS assay to identify small molecule antagonists of the thyroid stimulating hormone receptor (TSHR) signaling pathway (AID 1259385; calls by dose curve; also: nearly all actives have a fitted effect of over 20% in size)
Thyrotropin receptor (Homo sapiens), sequence (P16473 whole entry, looked up): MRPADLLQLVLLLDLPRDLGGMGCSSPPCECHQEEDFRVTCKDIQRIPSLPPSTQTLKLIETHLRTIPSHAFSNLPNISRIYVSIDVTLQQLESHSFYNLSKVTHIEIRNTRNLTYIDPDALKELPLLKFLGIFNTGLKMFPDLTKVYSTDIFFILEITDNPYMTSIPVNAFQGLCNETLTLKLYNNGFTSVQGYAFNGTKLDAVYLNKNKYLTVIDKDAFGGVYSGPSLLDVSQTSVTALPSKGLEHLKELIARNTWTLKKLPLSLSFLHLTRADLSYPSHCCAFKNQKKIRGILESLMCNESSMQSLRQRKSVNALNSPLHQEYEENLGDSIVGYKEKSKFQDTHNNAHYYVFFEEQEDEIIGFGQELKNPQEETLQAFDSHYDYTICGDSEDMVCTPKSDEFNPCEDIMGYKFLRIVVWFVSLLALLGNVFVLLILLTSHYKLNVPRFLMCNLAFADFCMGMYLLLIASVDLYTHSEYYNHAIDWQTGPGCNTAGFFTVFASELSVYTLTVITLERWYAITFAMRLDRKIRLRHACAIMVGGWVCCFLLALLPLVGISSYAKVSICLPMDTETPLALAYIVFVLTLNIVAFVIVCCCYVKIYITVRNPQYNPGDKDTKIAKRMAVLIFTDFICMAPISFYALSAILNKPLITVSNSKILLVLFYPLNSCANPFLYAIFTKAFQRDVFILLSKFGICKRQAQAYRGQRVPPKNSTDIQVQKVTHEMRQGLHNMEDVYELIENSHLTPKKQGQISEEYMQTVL
Outline: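 TSHR-HEK293 cells were plated and held 18 h at 37C/5% CO2, then given compound plus Ro20-1724 and stimulated with TSH at 1.5 ng/mL final. After 30 min at room temperature, cAMP was detected with cAMP-d2/anti-cAMP-cryptate (1 h) by fluorescence.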

[15] = qHTS assay to identify small molecule agonists of the estrogen receptor alpha (ER-alpha) signaling pathway in the presence of an antagonist - cell viability counter screen (AID 1259386);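 also: series mostly up to about 92 µM; cells exposed to compounds for 22 h at 37 °C before the viability read; nearly all actives have a fitted effect of over 30% in size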
Outline: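 Read-out: CellTiter-Fluor fluorescence after 1hr reagent incubation, measured in the same wells as the luciferase readout. VM7Luc4E2 cells were exposed to 15 compound concentrations with 10.0nM ICI-182,780 for 22hr at 37C.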

[16] = qHTS assay to identify small molecule agonists of the sonic hedgehog signaling (Shh) pathway - cell viability counter screen (AID 1259366); also: nearly all actives have a fitted effect of over 50% in size
Outline: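 Fluorescence from CellTiter-Fluor reports live cells in this counter screen. NIH/3T3-derived Gli1-Luc reporter cells receive test compounds for 24hr at 37C; reagent goes in at 23hr.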

[17] = target: Androgen receptor (Homo sapiens) (UniProt P10275); assay: qHTS assay to identify small molecule agonists of the androgen receptor (AR) signaling pathway in the presence of an antagonist (AID 1259381; calls by dose curve; also: nearly all actives have a fitted effect of over 15% in size)
Androgen receptor (Homo sapiens), sequence (P10275 whole entry, looked up): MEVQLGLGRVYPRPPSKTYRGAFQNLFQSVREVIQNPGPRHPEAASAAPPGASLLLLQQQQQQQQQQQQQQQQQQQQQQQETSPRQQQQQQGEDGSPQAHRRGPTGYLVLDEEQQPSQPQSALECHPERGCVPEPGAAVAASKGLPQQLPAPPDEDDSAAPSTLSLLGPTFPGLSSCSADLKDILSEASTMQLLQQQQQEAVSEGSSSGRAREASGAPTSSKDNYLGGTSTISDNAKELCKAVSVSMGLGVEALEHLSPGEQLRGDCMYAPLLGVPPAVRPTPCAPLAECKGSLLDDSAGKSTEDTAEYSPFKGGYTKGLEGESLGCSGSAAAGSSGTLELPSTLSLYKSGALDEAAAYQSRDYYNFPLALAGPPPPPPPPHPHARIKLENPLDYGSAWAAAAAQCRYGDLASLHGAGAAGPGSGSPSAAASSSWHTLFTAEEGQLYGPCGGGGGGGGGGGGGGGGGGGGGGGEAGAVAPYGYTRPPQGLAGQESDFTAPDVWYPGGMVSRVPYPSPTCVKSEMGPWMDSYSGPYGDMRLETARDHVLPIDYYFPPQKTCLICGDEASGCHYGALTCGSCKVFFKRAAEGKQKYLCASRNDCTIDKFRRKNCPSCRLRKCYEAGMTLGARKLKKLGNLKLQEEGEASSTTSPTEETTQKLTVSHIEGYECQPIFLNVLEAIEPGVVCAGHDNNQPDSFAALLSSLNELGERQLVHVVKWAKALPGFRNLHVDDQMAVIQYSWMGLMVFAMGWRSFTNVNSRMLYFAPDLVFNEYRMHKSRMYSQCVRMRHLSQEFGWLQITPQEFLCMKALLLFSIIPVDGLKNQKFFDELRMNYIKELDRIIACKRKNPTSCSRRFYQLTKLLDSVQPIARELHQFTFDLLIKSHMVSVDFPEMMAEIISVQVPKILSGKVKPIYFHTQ
Outline: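 Luciferase read-out (ONE-Glo, 30min room temperature) in MDA-kb2 MMTV-reporter cells; agonist mode run in presence of AR antagonist nilutamide, 3.0uM final. Compounds tested as 15-point series, 16hr exposure at 37C, 0% CO2.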

[18] = target: Estrogen receptor (Homo sapiens) (UniProt P03372); assay: qHTS assay to identify small molecule agonists of the estrogen receptor alpha (ER-alpha) signaling pathway in the presence of an antagonist (AID 1259383; calls by dose curve; also: top concentration of the series differs between compounds; nearly all actives have a fitted effect of over 15% in size)
Estrogen receptor (Homo sapiens), sequence (P03372 whole entry, looked up): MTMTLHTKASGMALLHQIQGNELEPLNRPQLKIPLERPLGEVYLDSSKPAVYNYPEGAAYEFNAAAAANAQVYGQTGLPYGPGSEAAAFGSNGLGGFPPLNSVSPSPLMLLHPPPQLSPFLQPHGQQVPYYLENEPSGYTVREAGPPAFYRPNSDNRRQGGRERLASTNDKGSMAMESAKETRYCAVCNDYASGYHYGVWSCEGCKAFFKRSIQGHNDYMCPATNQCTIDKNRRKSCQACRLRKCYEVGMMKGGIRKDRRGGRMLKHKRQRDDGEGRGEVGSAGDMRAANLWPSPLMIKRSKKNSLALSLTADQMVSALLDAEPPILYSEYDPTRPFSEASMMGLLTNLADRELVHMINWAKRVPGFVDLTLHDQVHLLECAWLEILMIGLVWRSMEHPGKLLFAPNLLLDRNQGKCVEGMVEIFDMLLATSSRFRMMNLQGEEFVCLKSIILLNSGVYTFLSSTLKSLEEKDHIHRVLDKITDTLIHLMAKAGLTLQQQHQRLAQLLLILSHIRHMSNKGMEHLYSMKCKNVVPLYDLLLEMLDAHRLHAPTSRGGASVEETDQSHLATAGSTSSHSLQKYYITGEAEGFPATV
Outline: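 Luciferase luminescence (ONE-Glo, 30min at room temperature) measured in VM7Luc4E2 cells after 22hr compound exposure at 15 concentrations, with 10.0nM ICI-182,780 final present; cells express endogenous ER-alpha and carry four EREs upstream of luciferase.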

Brc1ccc(Br)cc1
Potency [1]: inactive | Potency [2]: inactive | Potency [3]: inactive | Potency [4]: inactive | Potency [5]: inactive | Potency [6]: inactive | Potency [7]: inactive and 54.5 µM (active) | Potency [8]: inactive | Potency [9]: inactive | Potency [10]: inactive | Potency [11]: inactive | Potency [12]: inactive | Potency [13]: inactive | Potency [14]: inactive | Potency [15]: inactive

N#CC(c1ccccc1)c1ccccc1
Potency [1]: inactive | Potency [2]: inactive | Potency [3]: inactive | Potency [4]: inactive | Potency [16]: inactive | Potency [5]: inactive | Potency [7]: inactive | Potency [8]: inactive | Potency [9]: inactive | Potency [10]: inactive | Potency [11]: inactive | Potency [12]: inactive | Potency [13]: inactive | Potency [14]: inactive | Potency [15]: inactive

CCC(=O)Nc1ccc(Cl)c(Cl)c1
Potency [1]: inactive | Potency [2]: inactive | Potency [3]: inactive | Potency [4]: inactive | Potency [16]: inactive | Potency [5]: inactive | Potency [6]: inactive | Potency [10]: inactive | outcome [17]: inactive | Potency [12]: inactive | Potency [13]: inactive | Potency [14]: inactive | Potency [15]: inactive

O=P(OCCCl)(OCCCl)OCCCl
Potency [1]: inactive | Potency [2]: inactive | Potency [3]: inactive | Potency [4]: inactive | Potency [5]: inactive | Potency [6]: inactive | Potency [7]: inactive | Potency [8]: inactive | Potency [9]: inactive | Potency [10]: inactive | Potency [11]: inactive | Potency [12]: inactive | Potency [15]: inactive

c1ccc(C2CO2)cc1 (stereo unspecified)
Potency [1]: inactive | Potency [2]: inactive | Potency [3]: inactive | Potency [4]: inactive | Potency [5]: inactive | Potency [7]: inactive | Potency [10]: inactive | Potency [11]: inactive | Potency [12]: inactive | Potency [13]: inactive | Potency [14]: inactive | Potency [15]: inactive

CC(C)(O)C#N
Potency [1]: inactive | Potency [2]: inactive | Potency [3]: inactive | Potency [4]: inactive | Potency [5]: inactive | Potency [6]: inactive | Potency [7]: inactive | Potency [9]: inactive | Potency [10]: inactive | Potency [11]: inactive | Potency [12]: inactive | Potency [13]: inactive | Potency [14]: inactive | Potency [15]: inactive

COP(=S)(OC)SCn1nnc2ccccc2c1=O
Potency [1]: inactive | Potency [2]: inactive | Potency [3]: inactive | Potency [4]: inactive | Potency [16]: inactive | Potency [6]: inactive | Potency [7]: 30 µM (active) and inactive | Potency [8]: inactive | Potency [10]: inactive | outcome [17]: inactive | Potency [12]: inactive | Potency [18]: inactive | Potency [13]: inactive | Potency [14]: inactive | Potency [15]: inactive

COP(=O)(NC(C)=O)SC (stereo unspecified)
Potency [1]: inactive | Potency [2]: inactive | Potency [3]: inactive | Potency [4]: inactive | Potency [5]: 68.7 µM (active) and inactive | Potency [6]: inactive | Potency [7]: 27.3 µM (active) and inactive | Potency [8]: inactive | Potency [9]: inactive | Potency [10]: inactive | Potency [11]: inactive | Potency [12]: inactive | Potency [15]: inactive

[CH3][Sn]([Cl])([Cl])[Cl]
Potency [1]: inactive | Potency [2]: inactive | Potency [3]: inactive | Potency [4]: inactive | Potency [16]: inactive | Potency [5]: inactive | Potency [6]: inactive | Potency [7]: inactive | Potency [8]: inactive | Potency [9]: inactive | Potency [10]: inactive | Potency [11]: inactive | Potency [12]: inactive | Potency [13]: inactive | Potency [14]: inactive | Potency [15]: inactive
